Screening data from PubChem.
Wnt act: Wnt/beta-catenin pathway activation; Wnt/beta-catenin reporter cell assay, activator, plate reader; activation, % at 9.35 µM; hit rate 1.2% among 300,000; AID 743398; in the data active = activation above about 30%, passing the limit was not always enough
EWS-Fli inh: blocks EWS/Fli oncoprotein-driven transcription; A673 NR0B1-luciferase reporter, viability-normalised; inhibition, % at 12.6 µM; hit rate 0.67% among 350,000; AID 651661;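 active = mean inhibition of at least 50% after viability correction, with every replicate also passing that limit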;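 note: firefly luciferase signal divided by Alamar Blue viability fluorescence both relative to DMSO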
MITF TRPM1 inh: inhibitors of MITF-driven TRPM1 promoter in melanoma cells; SK-MEL-5 TRPM1 promoter luciferase, 24 h; inhibition, % at 12.5 µM; hit rate 0.83% among 330,000; AID 488899;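 active = mean inhibition across replicates of 60% or more, whatever share of single replicates reaches that level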
MITF act: MITF TRPM1 promoter activation in melanoma cells. SK-MEL-5 TRPM1-promoter luciferase, 24 h; % of positive control, neutral wells = 0. activation, % at 12.5 µM. hit rate 0.75% among 300,000. AID 588334;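 active = mean activation of at least 80% with every replicate also reaching 80%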
esBAF inh: blocks esBAF chromatin remodeling in mouse ES cells; reporter increase, % at 12.5 µM; hit rate 2% among 350,000; AID 602393; Bmi1-luciferase knock-in reporter, 24 h; 100% = twice the neutral-well signal; in the data active = activation above about 40%;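 note: a rise in the Bmi1 reporter signal indicates esBAF inhibition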
PAX8 inh HTS: lowers PAX8-driven luciferase in RMG-I cells; RMG-I TPO-luciferase reporter, SteadyGlo, 24 h; inhibition, % at 12.6 µM; hit rate 1.2% among 360,000; AID 652154;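 active = mean replicate inhibition at least 60% with every replicate also reaching 60%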;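 note: luciferase light reporting Pax8 driven TPO promoter activity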
Hits are given with their value. This is a sample that favours compounds with a hit; in the whole collection about 4% have one here.

For O=[N+]([O-])/C=C\c1ccc(N2CCOCC2)cc1 the results were Wnt act inactive, EWS-Fli inh inactive, MITF TRPM1 inh 73.8, MITF act inactive and PAX8 inh HTS inactive.
`COc1ccc(S(=O)(=O)N(C)C[C@@H]2OCCCC[C@H](C)Oc3ccc(NC(=O)Nc4ccc(F)cc4)cc3C(=O)N([C@H](C)CO)C[C@H]2C)cc1` gave EWS-Fli inh inactive, esBAF inh inactive and PAX8 inh HTS 67.
`O=C(Nc1nc2ccccc2[nH]1)c1ccccc1O` gave Wnt act 42.3, EWS-Fli inh inactive, MITF act inconclusive and PAX8 inh HTS inactive.
O=S(=O)(CC(CN1CCCCC1)N1CCCCC1)c1ccccc1 (stereo not drawn) was read as Wnt act inactive, EWS-Fli inh inactive, MITF TRPM1 inh inactive, MITF act inactive, esBAF inh inactive and PAX8 inh HTS 64.2.
COCCN1Cc2cc3cc(C)ccc3nc2SC1=Nc1cccc(OC)c1 was read as Wnt act inactive, EWS-Fli inh inactive, MITF TRPM1 inh inactive, MITF act inactive, esBAF inh 48.9 and PAX8 inh HTS inactive.
`CNC[C@@H]1OCCCC[C@H](C)Oc2ccc(NS(=O)(=O)c3c(C)noc3C)cc2C(=O)N([C@@H](C)CO)C[C@@H]1C` gave EWS-Fli inh inactive, esBAF inh inactive and PAX8 inh HTS inactive.
Screening N=c1n(Cc2ccc(Cl)cc2)c2ccccc2n1CC(O)COc1ccccc1 (stereo not drawn) returned Wnt act inactive, EWS-Fli inh inactive, MITF TRPM1 inh 94.0, MITF act inactive, esBAF inh inactive and PAX8 inh HTS inactive.
Cc1ccc(S(=O)(=O)Nc2ccc3c(c2)C(=O)N([C@H](C)CO)C[C@@H](C)[C@@H](CN(C)C)O3)cc1 was read as EWS-Fli inh inactive, esBAF inh inactive and PAX8 inh HTS inactive.
CNC(=O)c1[nH]nc2c1CCc1ccccc1-2 was read as Wnt act inactive, EWS-Fli inh inactive, MITF TRPM1 inh inactive, MITF act inactive, esBAF inh inactive and PAX8 inh HTS inactive.
`CN1[C@@H]2c3ccc(-c4ccccc4)c(=O)n3C[C@@H]2[C@@H](CO)[C@@H]1C(=O)NC1Cc2ccccc2C1` gave EWS-Fli inh inactive, esBAF inh inactive and PAX8 inh HTS inactive.
CC1CCN(CCc2nc3cc(NC(=O)COc4ccc(Cl)cc4)ccc3n2C)CC1 was read as Wnt act inactive, MITF TRPM1 inh inactive, MITF act inactive, esBAF inh inactive and PAX8 inh HTS 75.5.
CN(C)C(=O)c1ccc(-c2ccc([C@@H]3[C@@H](CO)N4C(=O)CN(C(=O)C5CCC5)C[C@@H]34)cc2)cc1 was read as EWS-Fli inh inactive and PAX8 inh HTS inactive.
`COCCNC(=O)[C@H]1[C@H](CO)[C@H]2Cn3c(cccc3=O)[C@@H]1N2Cc1cc(F)ccc1F` gave EWS-Fli inh inactive, esBAF inh inactive and PAX8 inh HTS inactive.
Screening C[C@@H]1CCCCO[C@H](CN(C)CC2CC2)[C@H](C)CN([C@@H](C)CO)C(=O)c2cc(NC(=O)Nc3ccc(C(F)(F)F)cc3)ccc2O1 returned EWS-Fli inh 75.5, esBAF inh inactive and PAX8 inh HTS inactive.
For CC(C)C(=O)Nc1ccc2c(c1)C(=O)N(C)[C@H]1CC[C@@H](CC(=O)NCc3cccc(F)c3)O[C@@H]1CO2 the results were EWS-Fli inh inactive, esBAF inh inactive and PAX8 inh HTS inactive.
O=C(Nc1nccs1)OCc1ccccc1 was read as Wnt act 34, EWS-Fli inh inactive and PAX8 inh HTS inactive.
For N#Cc1cccc(NC(=O)COC(=O)Cn2nc(-c3ccccc3)oc2=O)c1 the results were Wnt act 38, EWS-Fli inh inactive, MITF TRPM1 inh inactive, MITF act inactive, esBAF inh inactive and PAX8 inh HTS inactive.
Screening COC(=O)C(CC#Cc1ccc2c(c1)[C@]1(C(=O)N2)[C@H](c2ccccc2OCCO)N2[C@H](c3ccccc3)[C@H](c3ccccc3)OC(=O)[C@H]2[C@@H]1C(=O)N1CCc2cc(OC)c(OC)cc2C1)C(=O)OC returned EWS-Fli inh 55.7 and PAX8 inh HTS inactive.
Screening CCOc1ccc(/C=C2/SC(=S)N(CCC(=O)Nc3ccc(C(=O)O)cc3)C2=O)cc1 returned Wnt act inactive, EWS-Fli inh inactive, MITF TRPM1 inh inactive, MITF act inactive and esBAF inh inactive.
For O=C(C[C@@H]1CC[C@H]2[C@@H](COC[C@H](O)CN2C(=O)Nc2cccc(Cl)c2)O1)NCc1ccccc1F the results were EWS-Fli inh inactive, esBAF inh inactive and PAX8 inh HTS inactive.
`O=C(COC(=O)Cn1cnc2ccccc21)Nc1cc2c(cc1Cl)C(=O)c1ccccc1C2=O` gave Wnt act inactive, EWS-Fli inh inactive, MITF TRPM1 inh inactive, MITF act inactive, esBAF inh 52 and PAX8 inh HTS inactive.
For NNc1nc2ccc(F)cc2s1 the results were MITF TRPM1 inh inactive and MITF act inactive.
For COc1cc(Cl)ccc1OCc1cc(C(=O)N2CCCC(OC)C2)no1 (stereo not drawn) the results were Wnt act 45, EWS-Fli inh inactive, MITF TRPM1 inh inactive, MITF act inactive, esBAF inh 75 and PAX8 inh HTS inactive.
O=C(COC(=O)C1CC1)Nc1ccc2c(c1)OCO2 was read as Wnt act 47, EWS-Fli inh inactive, MITF TRPM1 inh inactive, MITF act inactive and PAX8 inh HTS inactive.
O=C(C[C@H]1C[C@@H]2c3cc(NC(=O)NC4CCCC4)ccc3O[C@@H]2[C@H](CO)O1)NCc1ccc(Cl)cc1 was read as EWS-Fli inh inactive and esBAF inh inactive.
Screening O=C(C[C@H]1C[C@@H]2c3cc(NC(=O)Nc4ccccc4F)ccc3O[C@@H]2[C@H](CO)O1)NCc1ccc(Oc2ccccc2)cc1 returned EWS-Fli inh inactive, esBAF inh inactive and PAX8 inh HTS inactive.
For COCc1cc(=O)[nH]c(Nc2nc3ccccc3o2)n1 the results were Wnt act inactive, MITF TRPM1 inh inactive, MITF act inactive, esBAF inh 50 and PAX8 inh HTS inactive.
O=[N+]([O-])c1ccc2nc(-c3ccccc3)n(OCc3ccc(Cl)cc3)c2c1 was read as MITF TRPM1 inh inactive and esBAF inh 62.2.
COC(=O)c1ccsc1NC(=O)CCc1ccccc1 was read as Wnt act inactive, EWS-Fli inh inactive, MITF TRPM1 inh inactive, MITF act inactive, esBAF inh 48.1 and PAX8 inh HTS inactive.
CC1(C)CC(NC(=O)c2ccccn2)CC(C)(C)N1O was read as Wnt act 56, EWS-Fli inh inactive, MITF TRPM1 inh inactive, MITF act inactive, esBAF inh inactive and PAX8 inh HTS inactive.
Screening COC(=O)C(CC#Cc1ccc2c(c1)[C@]1(C(=O)N2)[C@H](c2ccc(OCCO)cc2)N2[C@H](c3ccccc3)[C@H](c3ccccc3)OC(=O)[C@H]2[C@@H]1C(=O)N1CCCCCCC1)C(=O)OC returned EWS-Fli inh inactive.
For CCOc1ccc2nc(NC(=O)C34CC5CC(CC(NC(C)=O)(C5)C3)C4)sc2c1 the results were Wnt act inactive, EWS-Fli inh inactive, MITF TRPM1 inh inactive, MITF act inactive, esBAF inh 58 and PAX8 inh HTS inactive.
